Experimental findings from PubChem BioAssay are described below.

Several values for one entry are separate records, joined by “and”; a condition that tells them apart may be missing. Equal entries are not always repeated. Activity calls are given as the source filed them. Unless noted, the rule behind the calls is not given here.

Assay [1] relates to XIP peptide (Xip251-270) binding. The assay can be described thus: XIP fragment 251-270 binding compounds – biochemical, small-molecule microarray, fluorescence 635/667 nm, 0.1 µg/mL protein, primary screen (AID 1182). Particulars: fluorescent protein binding, 635 nm, higher = more signal, called active from +8 up or from −8 down.
The next assay concerns XIP peptide (Xip251-270). The assay can be described thus: compounds binding XIP fragment 251-270 – biochemical, small-molecule microarray, fluorescence 635/667 nm, 0.5 µg/mL protein, primary screen (AID 1183). To be noted: fluorescence 635 nm, higher = more signal.
Assay [2] can be described thus: blood-stage malaria parasite viability loss – strain 3D7, DAPI fluorescence, 100 nL, primary screen (AID 1184).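 Note: parasites grown inside human red blood cells in medium with human serum.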 Particulars: P. falciparum 3D7 growth, 3 d, higher = more signal.
In assay [3] the target is Homeobox protein Hox-A13 (Mus musculus) (UniProt Q62424). Description: disruptors of Hoxa13 oligonucleotide interaction – biochemical, fluorescence polarization, labeled oligonucleotide, primary screen (AID 1185). Particulars: Hoxa13:DNA binding, 15 min, higher = more signal, called active from +8 up or from −8 down.
Assay [4] is described as follows: blockers of DNA damage checkpoint Chk1 activation – imaging, HeLa, hydroxyurea, phospho-Chk1 antibody, percent positive cells, primary screen (AID 1186). Particulars: hydroxyurea-induced phospho-Chk1 immunofluorescence imaging, higher = more signal.
Assay [5] in a line: blockers of DNA damage checkpoint Chk1 activation – imaging, HeLa, hydroxyurea, phospho-Chk1 nuclear intensity, primary screen (AID 1187). To be noted: hydroxyurea-induced phospho-Chk1 immunofluorescence imaging, higher = more signal.

Homeobox protein Hox-A13 (Mus musculus), sequence (Q62424 whole entry, looked up): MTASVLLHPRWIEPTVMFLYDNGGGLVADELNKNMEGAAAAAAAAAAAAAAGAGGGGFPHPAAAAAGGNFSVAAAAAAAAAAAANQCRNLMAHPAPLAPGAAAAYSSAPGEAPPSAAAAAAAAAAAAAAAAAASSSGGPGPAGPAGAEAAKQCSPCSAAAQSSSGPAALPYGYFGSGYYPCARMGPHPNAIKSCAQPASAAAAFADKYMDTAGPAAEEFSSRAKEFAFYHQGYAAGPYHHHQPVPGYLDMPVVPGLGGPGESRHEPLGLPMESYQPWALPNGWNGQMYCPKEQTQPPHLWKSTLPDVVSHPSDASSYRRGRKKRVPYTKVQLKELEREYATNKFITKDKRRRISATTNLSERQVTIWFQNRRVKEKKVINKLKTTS

Consider `C[N+](C)(C)CCCCCCNC(=O)[C@H]1C[C@H]2C(=O)N[C@@H](CCCC[N+](C)(C)C)C(=O)N2[C@H]1c1cccc(OCCO)c1`, for which the composite z-score was 0.421 (inactive) and 1.17 (inactive) in assay [1]; 0.691 and 0.903 in the assay with XIP peptide (Xip251-270). Also, the z-score in assay [2] is 0.11 and 0.17; in assay [3], -2.01 (inactive) and -2.31 (inactive); in assay [4] it was 0.247 (inactive) and 0.199 (inactive); in assay [5] it was 0.316 (inactive) and -0.109 (inactive).
Turning to `CCOC(=O)C[C@H]1[C@H](OC(=O)c2ccccc2-c2ccccc2)[C@@H](NC(=O)c2ccccc2)c2cc(OCCCO)ccc2N1C(=O)c1ccc2ccccc2n1`, the composite z-score was -0.196 (inactive) and 0.367 (inactive) in assay [1]; -0.0343 and 0.393 with XIP peptide (Xip251-270). Moreover, the z-score in assay [2] was -0.345 and 0.0894; in assay [3] it was -3.24 (inactive) and -1.56 (inactive); in assay [4], 0.105 (inactive) and -0.0471 (inactive); in assay [5], 0.118 (inactive) and -0.0805 (inactive).
As for `C=CCN(C(=O)C1N(CCOCCO)C(=O)C2C(C(=O)O)C3C=CC21O3)c1ccc(OC)cc1` (stereo unspecified), the composite z-score in assay [1] is -0.675 (inactive) and -0.315 (inactive); in the assay with XIP peptide (Xip251-270), 0.138 and 0.24. Further, the z-score in assay [2] was 0.301 and -0.0133; in assay [3], -1.06 (inactive) and -0.636 (inactive); in assay [4], 0.0962 (inactive) and 0.399 (inactive); in assay [5], -0.087 (inactive) and 0.191 (inactive).
Regarding `CC(CO)N1C(=O)[C@@H]2C3C(=O)OCCC=C[C@H]3OC23C=CCN(Cn2nnc4ccccc42)C(=O)[C@@H]13` (stereo partly specified), the composite z-score is 0.287 (inactive) and 0.0057 (inactive) in assay [1]; 0.699 and 0.41 in the assay with XIP peptide (Xip251-270). For the same compound, the z-score in assay [2] is -0.0355 and 0.986; in assay [3] it was -3.43 (inactive) and -5.52 (inactive); in assay [4] it was 0.787 (inactive) and 0.875 (inactive); in assay [5] it was 0.336 (inactive) and 0.749 (inactive).
As for `C[N+](C)(C)CCCCNC(=O)[C@@H]1C[C@@H]2C(=O)N[C@@H](CCCC[N+](C)(C)C)C(=O)N2[C@@H]1c1cccc(OCCO)c1`, the composite z-score in assay [1] was 0.785 (inactive) and 1.87 (inactive); with XIP peptide (Xip251-270), 0.697 and 0.917. Further, the z-score was -0.0982 and -0.462 in assay [2]; -0.648 (inactive) and -1.01 (inactive) in assay [3]; -0.123 (inactive) and -0.528 (inactive) in assay [4]; 0.0051 (inactive) and -0.229 (inactive) in assay [5].
On to `O=C1C[C@]2(c3ccc([N+](=O)[O-])cc3)C(=O)N(Cc3ccccc3)c3cc(CO)ccc3[C@H]2N1C1CCCCC1`, for which the composite z-score was -0.182 (inactive) and 0.877 (inactive) in assay [1]; -0.242 and 0.519 in the assay with XIP peptide (Xip251-270). Moreover, the z-score in assay [2] was 1.04 and -1.97; in assay [3], -1.48 (inactive) and -3.19 (inactive); in assay [4], 0.112 (inactive) and -0.427 (inactive); in assay [5], 0.357 (inactive) and -0.265 (inactive).
Consider `C=CCN(C(=O)C1N(C(C)(C)CO)C(=O)C2C(C(=O)O)C3C=CC21O3)c1ccc(OC)cc1` (stereo unspecified), for which the composite z-score is 0.382 (inactive) and -0.0838 (inactive) in assay [1]; -0.383 and -1.8 in the assay on XIP peptide (Xip251-270). Further, the z-score in assay [2] is -0.445 and 0.004; in assay [3] it was -1.43 (inactive) and 0.701 (inactive); in assay [4], 2.27 (inactive) and 0.407 (inactive); in assay [5] it was 1.44 (inactive) and 0.526 (inactive).
For `C=CCN(CCCCC)C(=O)C1N(C(C)(C)CO)C(=O)C2C(C(=O)O)C3C=CC21O3` (stereo unspecified), the composite z-score in assay [1] is -0.53 (inactive) and -1 (inactive); in the assay with XIP peptide (Xip251-270), -0.417 and -1.97. Further, the z-score is -0.0999 and 0.86 in assay [2]; -0.598 (inactive) and 0.0686 (inactive) in assay [3]; 0.0341 (inactive) and -0.15 (inactive) in assay [4]; 0.436 (inactive) and 0.287 (inactive) in assay [5].
For `CC(CO)N1C(=O)[C@@H]2C3C(=O)OCCC=C[C@H]3OC23C=CCN(Cc2ccccc2)C(=O)[C@@H]13` (stereo partly specified), the composite z-score in assay [1] is -0.05 (inactive) and 0.127 (inactive); in the assay on XIP peptide (Xip251-270), -0.4 and -0.181. For the same compound, the z-score in assay [2] was -1.1 and -0.233; in assay [3], -5.29 (inactive) and -4.45 (inactive); in assay [4], -0.769 (inactive) and -0.0621 (inactive); in assay [5], -0.426 (inactive) and -0.217 (inactive).
With `CCC[C@@H]1C[C@@]1(CCC)[C@@H](NC(=O)c1ccc(-c2ccccc2)cc1)c1cccc(Cl)c1`, the composite z-score is 0.176 (inactive) and 0.184 (inactive) in assay [1]; -0.659 and 0.146 in the assay on XIP peptide (Xip251-270). Also, the z-score in assay [2] was -0.687 and -1.16; in assay [3] it was -3.47 (inactive) and -5.25 (inactive); in assay [4], 0.722 (inactive) and 0.514 (inactive); in assay [5] it was -0.198 (inactive) and 0.301 (inactive).
As for `COC(=O)[C@@]1(Cc2ccccc2)[C@H]2c3cc(C(=O)N(C)C)n(C[C@H](O)CO)c3C[C@H]2CN1C(=O)c1ccccc1`, the composite z-score in assay [1] is 0.386 (inactive) and -0.28 (inactive); in the assay with XIP peptide (Xip251-270), -0.0997 and 0.84. The z-score was -0.894 and -0.297 in assay [2]; -2.22 (inactive) and -4.41 (inactive) in assay [3]; -0.601 (inactive) and 1.42 (inactive) in assay [4]; -0.292 (inactive) and 1.06 (inactive) in assay [5].
